This assay in a line: A549 cell viability effects, profiling panel, calcein-AM fluorescence, 48 h, basal (AID 1162). Further: test concentration not given here. The settings on record: higher = more signal.
Take `CCOC(=O)C[C@H]1[C@H](OC(=O)c2cc3ccccc3oc2=O)[C@@H](NC(=O)c2ccccc2)c2cc(OCCCO)ccc2N1C(=O)c1ccc2ccccc2n1`: the z-score is 0.282.
For the molecule `CCN(CC)c1ccc(N2CC=CC34O[C@@H]5C=CCCOC(=O)C5[C@H]3C(=O)N(CCCCCCO)[C@@H]4C2=O)cc1` (some centres undefined), the z-score was 0.75.
The value for `COC(=O)[C@@]1(Cc2ccccc2)[C@H]2c3cc(C(=O)N(C)C)n(Cc4ccsc4Br)c3C[C@H]2CN1C(=O)c1ccccc1` was 0.209.
On to `COCCOC(=O)N1C(=O)[C@@]2(c3ccccc31)[C@H](c1ccccc1OCCO)N1[C@H](c3ccccc3)[C@H](c3ccccc3)OC(=O)[C@H]1[C@@H]2C(=O)N1CCN(c2ncccn2)CC1`, for which the z-score was -0.588.
Regarding `O[C@@H](Cc1ccccc1)[C@H]1C2C=CCCC=C2CN1Cc1cccc(Cl)c1` (some centres undefined), the z-score was 0.675.
Turning to `COc1cc2c(cc1OC)CN(C(=O)[C@@H]1[C@H]3C(=O)O[C@H](c4ccccc4)[C@H](c4ccccc4)N3[C@H](c3ccccc3OCCO)[C@@]13C(=O)Nc1ccc(C#CCCO)cc13)CC2`, the z-score is 1.26.
The value for `Cc1ccc(S[C@]2(C(=O)O)CC(=O)N(C(C)C)[C@@H]2c2ccc(CO)cc2I)cc1` was 2.14; that for `O=C1O[C@H](c2ccccc2)[C@H](c2ccccc2)N2[C@H]1[C@@H](C(=O)N1CCCCCCC1)[C@]1(C(=O)Nc3ccc(C#CCCO)cc31)[C@H]2c1ccccc1OCCO` was 0.405; that for `C=CCNC(=O)[C@@H]1[C@H]2C(=O)O[C@H](c3ccccc3)[C@H](c3ccccc3)N2[C@H](c2ccc(O)cc2)[C@@]12C(=O)N(C(=O)OCCOC)c1ccc(C#CCNC(N)=O)cc12` was 0.978.

Values taken from PubChem BioAssay.
